Laboratory results taken from ChEMBL document CHEMBL3988442, “University of Dundee, Small-Polar-MMV Screening Library” (2021).
For some of these results: Potency and affinity values are given separately.

Experiments:
Set-up in all cases: scale not given: direction of the effect not stated beside the values
[1] = biological target: Protein translocase subunit SecA (Escherichia coli (strain K12)) (UniProt P10408); assay: Assay to Identify E. coli SecA ATPase Inhibitors; assay type: functional; conditions: 30 µM
[2] = biological target: T1, Ubiquitin-activating enzyme e1, putative (Leishmania donovani (strain BPK282A1)) (UniProt E9BSI1); assay: Leishmania donovani Ubiquitin Activating Enzyme (LdE1); assay type: functional; conditions: 30 µM
T1 sequence (whole entry): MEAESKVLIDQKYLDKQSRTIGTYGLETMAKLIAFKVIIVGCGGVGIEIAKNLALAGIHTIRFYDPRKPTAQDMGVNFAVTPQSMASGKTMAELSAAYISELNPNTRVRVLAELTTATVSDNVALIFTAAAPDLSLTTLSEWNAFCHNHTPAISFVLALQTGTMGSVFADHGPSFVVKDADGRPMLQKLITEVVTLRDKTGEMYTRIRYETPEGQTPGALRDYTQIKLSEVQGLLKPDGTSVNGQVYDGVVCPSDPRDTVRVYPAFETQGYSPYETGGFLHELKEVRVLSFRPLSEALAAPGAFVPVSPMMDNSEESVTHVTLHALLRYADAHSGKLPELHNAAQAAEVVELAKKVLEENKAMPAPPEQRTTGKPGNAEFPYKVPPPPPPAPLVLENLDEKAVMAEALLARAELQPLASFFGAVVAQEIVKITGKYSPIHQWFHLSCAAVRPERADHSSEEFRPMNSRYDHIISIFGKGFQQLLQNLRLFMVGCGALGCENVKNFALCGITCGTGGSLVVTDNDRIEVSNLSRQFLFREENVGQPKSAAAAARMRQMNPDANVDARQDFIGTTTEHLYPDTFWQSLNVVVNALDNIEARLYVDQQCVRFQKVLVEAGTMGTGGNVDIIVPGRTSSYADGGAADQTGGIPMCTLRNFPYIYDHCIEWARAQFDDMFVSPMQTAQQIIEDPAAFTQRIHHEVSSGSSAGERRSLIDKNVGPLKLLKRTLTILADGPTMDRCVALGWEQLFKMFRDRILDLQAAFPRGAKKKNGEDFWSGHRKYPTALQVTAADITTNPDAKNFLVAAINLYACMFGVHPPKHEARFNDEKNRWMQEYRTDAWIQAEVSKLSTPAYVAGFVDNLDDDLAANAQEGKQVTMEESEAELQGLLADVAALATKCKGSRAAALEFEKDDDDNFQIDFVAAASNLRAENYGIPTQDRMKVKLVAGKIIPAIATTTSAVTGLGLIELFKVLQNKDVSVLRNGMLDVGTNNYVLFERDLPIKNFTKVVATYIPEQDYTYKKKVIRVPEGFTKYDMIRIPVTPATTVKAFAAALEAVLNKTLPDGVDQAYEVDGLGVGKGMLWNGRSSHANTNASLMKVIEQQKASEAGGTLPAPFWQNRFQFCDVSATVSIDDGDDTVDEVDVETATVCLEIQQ

[3] = biological target: AMP-activated protein kinase, AMPK (Homo sapiens) (UniProt P54646+O43741+P54619+Q9UGJ0+Q9Y478+Q13131+Q9UGI9); assay: AMP-dependent Kinase enzyme assay. An in vitro enzyme assay that detects ADP turnover that is directly proportional to AMPK activity. This uses naive AMPK that is activated during the assay with MK-8722; assay type: functional; conditions: 30 µM
[4] = biological target: Sialic acid-binding Ig-like lectin 9 (Homo sapiens) (UniProt Q9Y336); assay: Hs-Siglec9 ALPHAscreen SOP 20170721; conditions: 10 µM
Trypanosoma cruzi = assay: Trypanosoma cruzi phosphomannomutase and mannose-1-phosphate guanylyltransferase assay; assay type: functional; conditions: 10 µM
[5] = biological target: T2, Arginase-2, mitochondrial (Homo sapiens) (UniProt P78540); assay: in vitro enzyme assay to detect the production of urea directly proportional to the activity of Arginase II; assay type: functional; conditions: 33.3 µM; also: in the data most compounds retested in dose-response had high values
T2 sequence (whole entry): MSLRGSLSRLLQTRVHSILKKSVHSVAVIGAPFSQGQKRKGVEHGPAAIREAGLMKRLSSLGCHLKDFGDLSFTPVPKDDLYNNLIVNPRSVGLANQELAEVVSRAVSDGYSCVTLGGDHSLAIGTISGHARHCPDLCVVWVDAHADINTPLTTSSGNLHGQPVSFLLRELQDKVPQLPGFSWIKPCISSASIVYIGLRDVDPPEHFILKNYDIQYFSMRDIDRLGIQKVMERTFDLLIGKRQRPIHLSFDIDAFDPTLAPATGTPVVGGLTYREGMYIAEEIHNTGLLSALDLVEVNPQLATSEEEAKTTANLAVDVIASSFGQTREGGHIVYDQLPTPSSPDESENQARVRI

[6] = biological target: T3, Proteasome subunit beta (Trypanosoma cruzi) (UniProt O96673); assay: Trypanosoma cruzi proteasome chymotrypsin-like activity (TcProtChymo) assay.; also: in the data most compounds retested in dose-response had high values; assay type: functional; conditions: 9.37 µM
T3 sequence (whole entry): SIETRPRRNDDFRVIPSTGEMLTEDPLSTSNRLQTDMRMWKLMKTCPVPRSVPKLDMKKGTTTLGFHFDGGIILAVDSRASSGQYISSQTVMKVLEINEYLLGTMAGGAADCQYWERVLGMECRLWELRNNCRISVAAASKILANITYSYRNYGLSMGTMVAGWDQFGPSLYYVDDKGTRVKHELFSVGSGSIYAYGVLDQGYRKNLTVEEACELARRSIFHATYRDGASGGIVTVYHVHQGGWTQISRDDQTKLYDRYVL

Homo sapiens = organism: Homo sapiens; assay: To identify inhibition of the IFN signalling (Jak-Stat) pathway via expression of an eGFP reporter gene under the control of an IFN-stimulated response element (ISRE) containing MxA promoter.; assay type: functional; conditions: 30 µM
[7] = biological target: T4, Tyrosyl-tRNA synthetase, putative (Trypanosoma cruzi (strain CL Brener)) (UniProt Q4DSP6); assay: Trypanosoma cruzi tyrosyl tRNA synthetase (TcYRS) _High Tyrosine SOP; assay type: functional; conditions: 30 µM; also: in the data most compounds retested in dose-response had high values
T4 sequence (whole entry): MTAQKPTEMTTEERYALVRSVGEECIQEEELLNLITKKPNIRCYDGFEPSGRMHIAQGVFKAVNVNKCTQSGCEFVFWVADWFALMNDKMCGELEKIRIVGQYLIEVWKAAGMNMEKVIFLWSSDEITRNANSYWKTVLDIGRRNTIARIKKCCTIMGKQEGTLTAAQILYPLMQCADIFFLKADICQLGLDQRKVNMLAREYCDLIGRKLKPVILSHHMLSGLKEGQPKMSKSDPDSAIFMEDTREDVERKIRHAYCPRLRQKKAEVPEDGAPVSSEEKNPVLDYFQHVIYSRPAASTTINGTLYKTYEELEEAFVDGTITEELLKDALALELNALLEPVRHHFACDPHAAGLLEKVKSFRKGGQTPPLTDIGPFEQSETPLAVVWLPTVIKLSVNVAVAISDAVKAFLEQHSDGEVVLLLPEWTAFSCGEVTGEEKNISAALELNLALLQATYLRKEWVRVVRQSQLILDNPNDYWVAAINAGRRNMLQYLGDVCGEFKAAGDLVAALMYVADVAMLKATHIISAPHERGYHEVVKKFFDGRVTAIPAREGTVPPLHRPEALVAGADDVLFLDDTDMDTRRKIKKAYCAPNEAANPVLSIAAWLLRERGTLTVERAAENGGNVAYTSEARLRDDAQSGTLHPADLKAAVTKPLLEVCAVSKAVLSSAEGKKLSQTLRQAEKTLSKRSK

[8] = biological target: T4, Tyrosyl-tRNA synthetase, putative (Trypanosoma cruzi (strain CL Brener)); assay: Trypanosoma cruzi tyrosyl tRNA synthetase (TcYRS) SOP; assay type: functional; conditions: 30 µM
[9] = biological target: Chromo domain-containing protein 1 (Saccharomyces cerevisiae (strain ATCC 204508 / S288c) (Baker's yeast)) (UniProt P32657); assay: ScCHD-1 Enzyme Inhibition Assay; assay type: functional; conditions: 30 µM; also: in the data most compounds retested in dose-response had high values
Chromo domain-containing protein 1 (Saccharomyces cerevisiae (strain ATCC 204508 / S288c) (Baker's yeast)), sequence (P32657 whole entry, the tested form may be a part): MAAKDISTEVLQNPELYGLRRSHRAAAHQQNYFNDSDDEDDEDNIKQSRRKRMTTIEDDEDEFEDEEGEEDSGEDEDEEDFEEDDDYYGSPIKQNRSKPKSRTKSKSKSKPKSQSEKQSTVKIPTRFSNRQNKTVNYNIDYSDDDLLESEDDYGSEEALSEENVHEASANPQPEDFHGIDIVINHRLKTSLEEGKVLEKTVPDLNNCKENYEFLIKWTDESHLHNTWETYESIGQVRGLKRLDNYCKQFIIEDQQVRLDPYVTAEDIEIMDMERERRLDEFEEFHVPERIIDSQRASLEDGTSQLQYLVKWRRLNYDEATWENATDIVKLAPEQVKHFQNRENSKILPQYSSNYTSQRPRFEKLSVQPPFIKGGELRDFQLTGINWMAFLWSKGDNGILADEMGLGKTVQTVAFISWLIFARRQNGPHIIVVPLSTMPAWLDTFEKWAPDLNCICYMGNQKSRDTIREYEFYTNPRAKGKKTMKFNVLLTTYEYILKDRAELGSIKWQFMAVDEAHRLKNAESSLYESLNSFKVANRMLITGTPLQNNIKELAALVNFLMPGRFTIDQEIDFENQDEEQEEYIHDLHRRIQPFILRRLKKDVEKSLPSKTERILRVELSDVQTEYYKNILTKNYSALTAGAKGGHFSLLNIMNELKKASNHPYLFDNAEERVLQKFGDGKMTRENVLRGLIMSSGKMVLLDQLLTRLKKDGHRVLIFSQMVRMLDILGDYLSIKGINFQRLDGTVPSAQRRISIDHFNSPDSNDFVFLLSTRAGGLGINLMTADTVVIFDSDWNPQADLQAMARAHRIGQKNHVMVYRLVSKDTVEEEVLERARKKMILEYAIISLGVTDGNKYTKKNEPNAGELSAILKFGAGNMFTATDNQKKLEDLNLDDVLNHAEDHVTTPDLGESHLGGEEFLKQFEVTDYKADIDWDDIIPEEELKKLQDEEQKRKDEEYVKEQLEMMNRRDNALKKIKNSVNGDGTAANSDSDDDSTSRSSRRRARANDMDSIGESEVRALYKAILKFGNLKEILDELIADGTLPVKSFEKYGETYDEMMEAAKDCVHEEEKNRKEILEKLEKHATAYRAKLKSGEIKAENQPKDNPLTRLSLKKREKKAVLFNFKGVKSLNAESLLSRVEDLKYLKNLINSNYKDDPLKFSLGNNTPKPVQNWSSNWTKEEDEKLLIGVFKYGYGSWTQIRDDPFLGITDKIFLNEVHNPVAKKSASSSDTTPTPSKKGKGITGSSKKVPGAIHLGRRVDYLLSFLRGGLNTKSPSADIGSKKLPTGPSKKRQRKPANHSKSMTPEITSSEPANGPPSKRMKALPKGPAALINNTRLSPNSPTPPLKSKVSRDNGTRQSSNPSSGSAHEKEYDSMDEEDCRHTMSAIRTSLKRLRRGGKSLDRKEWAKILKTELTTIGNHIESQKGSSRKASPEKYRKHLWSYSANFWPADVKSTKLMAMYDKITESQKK

Sialic acid-binding Ig-like lectin 9 (Homo sapiens), sequence (Q9Y336 whole entry): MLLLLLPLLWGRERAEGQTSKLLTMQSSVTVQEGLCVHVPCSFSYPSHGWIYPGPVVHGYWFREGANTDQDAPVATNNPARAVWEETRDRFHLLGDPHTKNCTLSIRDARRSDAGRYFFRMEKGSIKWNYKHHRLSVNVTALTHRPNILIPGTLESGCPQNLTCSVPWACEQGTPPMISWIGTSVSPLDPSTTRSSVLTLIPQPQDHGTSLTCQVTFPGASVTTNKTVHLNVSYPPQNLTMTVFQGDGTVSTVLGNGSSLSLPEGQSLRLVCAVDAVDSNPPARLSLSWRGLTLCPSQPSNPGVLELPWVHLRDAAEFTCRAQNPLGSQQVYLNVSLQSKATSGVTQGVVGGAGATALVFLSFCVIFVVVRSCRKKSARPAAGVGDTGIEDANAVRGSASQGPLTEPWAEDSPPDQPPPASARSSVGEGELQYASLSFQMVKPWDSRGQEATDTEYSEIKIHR
Protein translocase subunit SecA (Escherichia coli (strain K12)), sequence (P10408 whole entry): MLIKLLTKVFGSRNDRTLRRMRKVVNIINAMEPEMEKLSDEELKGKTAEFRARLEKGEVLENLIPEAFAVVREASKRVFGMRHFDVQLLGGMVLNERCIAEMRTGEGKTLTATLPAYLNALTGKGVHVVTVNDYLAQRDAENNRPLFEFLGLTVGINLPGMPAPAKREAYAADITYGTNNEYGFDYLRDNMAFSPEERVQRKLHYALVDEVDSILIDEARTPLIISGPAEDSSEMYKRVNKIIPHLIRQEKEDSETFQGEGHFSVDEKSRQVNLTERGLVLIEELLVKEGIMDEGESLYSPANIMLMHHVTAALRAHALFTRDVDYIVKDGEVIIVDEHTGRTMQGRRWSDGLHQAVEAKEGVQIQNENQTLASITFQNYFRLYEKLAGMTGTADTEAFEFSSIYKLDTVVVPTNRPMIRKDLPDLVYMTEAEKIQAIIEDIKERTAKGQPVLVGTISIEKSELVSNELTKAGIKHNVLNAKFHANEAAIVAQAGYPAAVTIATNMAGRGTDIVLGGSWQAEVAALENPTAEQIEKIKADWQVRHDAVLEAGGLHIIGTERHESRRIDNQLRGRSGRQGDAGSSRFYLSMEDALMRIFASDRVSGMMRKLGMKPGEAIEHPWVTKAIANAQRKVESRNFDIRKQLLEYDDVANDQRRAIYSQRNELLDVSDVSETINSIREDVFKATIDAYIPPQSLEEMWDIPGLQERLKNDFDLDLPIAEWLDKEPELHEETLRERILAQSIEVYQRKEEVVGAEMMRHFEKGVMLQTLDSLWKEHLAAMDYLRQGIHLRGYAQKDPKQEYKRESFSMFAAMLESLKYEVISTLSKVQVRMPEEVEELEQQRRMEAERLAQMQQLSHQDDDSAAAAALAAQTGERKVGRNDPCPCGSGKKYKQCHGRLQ

| Compound | Percent Effect [1] [%] | Percent Effect [2] [%] | Percent Effect [3] [%] | Percent Effect [4] [%] | Percent Effect (Trypanosoma cruzi) [%] | Percent Effect [5] [%] | Percent Effect [6] [%] | Percent Effect (Homo sapiens) [%] | Percent Effect [7] [%] | Percent Effect [8] [%] | Percent Effect [9] [%] |
| --- | --- | --- | --- | --- | --- | --- | --- | --- | --- | --- | --- |
| CCOc1ccc(-n2nnc(C(=O)O)c2-c2ccncc2)cc1 | -0.35 | 13.2 | 1.31 | -8.67 | 0.292 | 1.18 | 9.11 | 23.3 | 2.13 | 18.2 | -5.18 |
| CN(CCc1ccccc1)Cc1cc(C(=O)N2CCCC2(C)C)no1 | 8.96 | 13.7 | -8.24 | 6.18 | -2.38 | -17.6 | 11 | 33.7 | 8.33 | 11.1 | -0.0446 |
| O=C(NC1(c2cccc(F)c2)CCOCC1)c1cc[nH]n1 | -4.6 | 5.2 | 0.0633 | 4.75 | 0.885 | -23.4 | 5.32 | 4.47 | 2.15 | 3.7 | -1.53 |
| CC(C)NC(=O)c1n[nH]c(-n2cnnc2)n1 | -5.17 | 9.33 | -5.08 | 5.32 | 1.77 | -4.05 | 2.77 | 2.63 | 4.23 | 10.3 | -8.26 |
| COc1c(C2CCCN2C(=O)c2csc(C(C)C)n2)c(C)nn1C (stereo not given) | -5.84 | 5.2 | 2.93 | 11.7 | 0.187 | 1.07 | -5.91 | 8.75 | 3.88 | 9.76 | 0.696 |
| N#Cc1ccccc1CN1C[C@@H]2CC[C@H](C1)N(CC1CC1)C2=O | -0.53 | 13.5 | -0.476 | 12.4 | 1.74 | 2.38 | 13.4 | 4.71 | 4.76 | 14.6 | -0.908 |
| CN(Cc1nc(-c2ccco2)no1)C1CCCN(c2cccnn2)C1 (stereo not given) | -1.52 | 20.2 | -5.85 | -5.93 | 2.17 | 1.14 | 16.1 | 11.9 | 6.4 | 21.5 | -10.1 |
| CSc1nccn1-c1cccc(C(=O)NCCCN2CCOCC2)c1 | -3.34 | 18.4 | 0.67 | -6.16 | 1.21 | -2.52 | 16.5 | 5.76 | 7.39 | 18.5 | -4.95 |
| O=C(Cc1ccsc1)N1CCCC(c2n[nH]c3nccnc23)C1 (stereo not given) | -5.56 | 14.9 | 11.9 | -1.03 | 4.94 | -1.16 | 15.9 | 17.3 | 2.15 | 9.09 | -4.76 |
| COCCN(Cc1ccoc1)C(=O)c1c(F)cccc1Cl | -4.43 | 5.2 | 10.7 | 9.59 | -5.62 | 5.81 | 2.44 | -5.55 | 3.17 | 11.5 | -5.12 |
| Cc1ccc(CNC(=O)CN2CCN(CC(O)C3CC3)CC2)cc1 (stereo not given) | -0.763 | 18.2 | -0.209 | -0.425 | 1.87 | 1.94 | 11.3 | 15.5 | 9.52 | 16.7 | 89.9 |
| CCn1cc(NC(=O)C2CCN(Cc3ccccc3C#N)CC2)cn1 | -3.86 | 8.86 | 6.54 | 0.163 | -3.79 | 1.5 | 7.03 | 11.2 | 9.38 | 20.2 | -6.33 |
| Cc1cn(CC(=O)NC2CCN(S(C)(=O)=O)CC2)c2ccccc12 | -4.19 | 0 | 0.231 | -6.08 | -2.44 | 1.74 | 3.18 | 0.23 | 2.15 | 8.64 | -4.9 |
| COc1c(CNC2CCCc3ccccc32)c(C(C)C)nn1C (stereo not given) | -5.37 | 21.6 | -16.6 | 17.5 | 7.71 | -5.73 | 3.59 | 6.78 | 4.95 | 18.3 | -4.82 |
| CC(Cn1cccn1)NC(=O)Nc1ccc(N(C)C)nc1 (stereo not given) | -4.33 | 1.39 | -12.7 | -12 | -7.09 | 0.883 | 22.3 | 10.8 | 1.05 | -2.56 | -1.82 |
| O=C(NCc1ccncc1)N(Cc1ccccc1F)C1CC1 | -6.03 | 18.7 | -7.25 | 29.6 | 10.2 | 51 | 17.1 | 5.89 | 2.73 | 16.1 | -6.63 |
| Cc1nnc2n1CCN(C(=O)c1cc(Cl)c(Cl)n1C)C2 | -1.98 | 5.26 | -1.75 | 6.76 | 2.63 | -1.53 | 0.501 | -1.85 | -1.47 | 7.32 | -1.57 |
| Cc1noc(C)c1CN1CC[C@@H](OCC2CC2)[C@@H](Cc2ccccc2)C1 | -3.38 | 13.3 | 8.95 | -2.52 | 3.15 | 1.63 | 14 | 1.91 | 5.32 | 14.1 | -5.06 |
| Cc1ccc(OCCC(=O)NC2CCc3nc(C)cn3C2)cc1 (stereo not given) | -3.65 | 5.26 | 5.43 | 5.54 | 0.0974 | -4.73 | 14.7 | 15.1 | 3.19 | 10.4 | -1.61 |
| NCc1cnn(-c2ccccc2C(=O)NCCCn2ccnc2)c1 | -3.74 | 6.76 | 9.61 | -1.25 | -3.16 | -1.16 | 0.312 | 4.01 | 7.53 | 11.7 | -2.44 |
